This is one part of the list. Active and inactive are the calls of the source. Cut-off read from the data, not from the text of the source: active = activation above about 20%; inactive = the rest.

The test can be described thus: fluorescence polarization artefacts, biochemical, artefact control for PKA-R2B activator project (AID 504796).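 Note: Cy5 labelled IP20 peptide probe with compound but no PKA protein.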 As to conditions: FP artifact counterscreen, at 11.4 µM, stronger effect = higher value.
For the compound `O=C(CNC(=O)c1ccccc1)NCC(=O)OCC(=O)c1ccccc1`, the activation was 9.84% (inactive).

As for `COc1ccc([N+](=O)[O-])cc1C1NN=C(c2cccc3ccccc23)S1` (stereo not drawn), the activation is 4.38% (inactive).

Take `CC(C)(C)c1nnc(N/N=C/c2ccc(O)cc2)n(N)c1=O`: the activation is 1.05% (inactive).

Turning to `O=C(CN(C(=O)CCC(=O)Nc1nccs1)c1ccc(F)cc1)NCc1ccc2c(c1)OCO2`, the activation is -1.45% (inactive).

As to `CC(C)(C)c1ccc(C(=O)N2CCC(C(=O)N3CCCCC3)CC2)cc1`, the activation is 4.67% (inactive).

`CCCC(=O)Nc1ncnc2c1ncn2[C@@H]1O[C@@H]2OP(=O)(O)OC[C@H]2[C@H]1OC(=O)CCC`: the activation was 0.15% (inactive).

As for `O=C(O)C1=C(C(=O)O)C2CCC1C2`, the activation was 5.92% (inactive).

For `COc1ccc(C/C(C)=N/NC(=O)c2ccncc2)cc1`, the activation was 1.96% (inactive).

On to `O=S(=O)(NCCNS(=O)(=O)c1ccccc1)c1ccccc1`, for which the activation is 4.68% (inactive).

As to `COc1ccc(CC(NC(C)=O)C(=O)NC2CCN(C(=O)c3ccc(Cl)cc3)CC2)cc1` (stereo not drawn), the activation was 3.95% (inactive).

For the compound `COc1cccc(Nc2nnc(SCC(=O)N3CC(C)OC(C)C3)s2)c1` (stereo not drawn), the activation is 1.43% (inactive).

In the case of `O=C(CCCN1C(=O)c2cccc3cccc(c23)C1=O)N1CCN(Cc2ccc3c(c2)OCO3)CC1`, the activation was 1.66% (inactive).

In the case of `N#Cc1ccccc1CN1C(=O)S/C(=C/c2cccn2-c2cccc(C(=O)O)c2)C1=O`, the activation was 19.3% (active).

For the origin of these results see PubChem BioAssay AID504796 (The Scripps Research Institute Molecular Screening Center, 2011).
